# Screens from PubChem BioAssay.
# RAD54 branch – RAD54 (human) branch migration inhibition. inhibition, % at 10.4 µM. AID 602329. RAD54 Holliday junction branch migration, FAM/BHQ fluorescence. actives 0.14% (n = 360,000);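 active = mean normalized replicate activity at least 40 and at least half of replicates scoring 40 or more; inconclusive = only one of the two criteria met; inactive = mean below 40 and under half of replicates reaching 40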;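 note: 0% = median of neutral control wells and 100% = median of positive control wells; inhibitors cause a drop in the FAM fluorescence signal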
# GSIS activator – GLuc luminescence reporter in INS-1E cells, primary screen for activators of glucose-dependent secretion of insulin. INS-1E GLuc reporter insulin secretion, 2-3 h. activation, % at 16.6 µM. actives 0.61% (n = 370,000);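 active = lowest replicate activation of at least 40%, so every replicate reaches that level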;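 note: 0% = median of neutral control wells and 100% = median of IBMX positive control wells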
# EWS-Fli block – EWS/Fli transcriptional activity inhibition; A673 NR0B1-luciferase reporter, viability-normalised; inhibition, % at 12.6 µM; actives 0.67% (n = 350,000); AID 651661;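 active = mean inhibition of at least 50% after viability correction, with every replicate also passing that limit; inconclusive = mean reaches 50% but only one of two replicates passes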;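 note: firefly luciferase signal divided by Alamar Blue viability fluorescence both relative to DMSO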
# F508del corr – CFTR F508del correction in bronchial cells; CFBE cells, YFP halide quenching; stimulated with forskolin plus potentiator P3; % fluorescence drop versus neutral controls; activity (quench increase), % at 7.58 µM; actives 0.36% (n = 350,000);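 active = mean added fluorescence quench of at least 8% versus neutral control, with both replicates also reaching 8%; inconclusive = only one of the mean or replicate conditions met; inactive = mean below 8% and not both replicates reaching 8%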;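 note: cells transiently co-express mutant CFTR-F508del with the halide-sensitive YFP; corrector assay measuring rescue of mutant channel to the surface after 24 h compound exposure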
# LGR2 antag – blocks bursicon-induced cAMP signaling via Drosophila LGR2; HEK293 LGR2, CRE-luciferase, bursicon-stimulated, 4 h; inhibition, % at 9.99 µM; actives 0.35% (n = 380,000); AID 720647;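 active = drop in luminescence signal, shown as inhibition above about 50% in the replicate tests, limit read from the data, passing the limit was not always enough; inconclusive = probably only some replicates passing the limit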;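 note: agonist challenge used bursicon conditioned medium at about half maximal strength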
# RAD52 inh – blocks human RAD52 DNA annealing | P43351 | recombinant RAD52 DNA annealing, FRET fluorescence | inhibition, % at 18.7 µM | actives 0.46% (n = 360,000) | AID 651710;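 active = every replicate showing at least 50% inhibition; inconclusive = mean inhibition at least 50% but not in every replicate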
# Target sequence (P43351 whole entry, looked up): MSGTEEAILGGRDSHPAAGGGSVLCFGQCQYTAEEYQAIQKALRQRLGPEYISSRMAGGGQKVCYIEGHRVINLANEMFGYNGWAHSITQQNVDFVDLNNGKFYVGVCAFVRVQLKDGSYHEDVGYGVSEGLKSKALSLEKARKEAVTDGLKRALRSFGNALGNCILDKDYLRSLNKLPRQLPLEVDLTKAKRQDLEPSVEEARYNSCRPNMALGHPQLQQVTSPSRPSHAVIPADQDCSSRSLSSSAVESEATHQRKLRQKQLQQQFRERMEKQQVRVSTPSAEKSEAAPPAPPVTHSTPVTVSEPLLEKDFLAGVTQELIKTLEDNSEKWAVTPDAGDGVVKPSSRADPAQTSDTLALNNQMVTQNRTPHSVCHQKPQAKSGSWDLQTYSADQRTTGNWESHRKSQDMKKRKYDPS
# RAD52 DNA ctr – binds DNA, flagging false RAD52 inhibitor hits; shares compounds with RAD52 inh; Salmon sperm DNA/acridine orange FP displacement, DNA binding; AC50, µM; actives 8% (n = 1,000); AID 652128;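 active = fitted half-maximal concentration for signal loss at or below twice the highest dose tested, in every separate run, actives reach about 64 µM in these data; inconclusive = runs disagree, or flat partial signal loss, or poor fit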
# Starred values were filed as active, the others as inactive; i = inactive; ? = inconclusive; · = not tested or not shown; ! = repeats disagree. Most compounds without a hit are left out; they make up all but 1.8% or so of the library.
SMILES,RAD54 branch,GSIS activator,EWS-Fli block,F508del corr,LGR2 antag,RAD52 inh,RAD52 DNA ctr
C[C@@H]1CN([C@H](C)CO)C(=O)Cc2cc(NC(=O)CCC(F)(F)F)ccc2O[C@H]1CN(C)Cc1ccc2c(c1)OCO2,5.2,-4.8,-2.0,0.4,3.9,-4.6,·
COc1ccc(OCC(O)CN2CCC(CN3C(=O)c4cccc5cccc(c45)C3=O)CC2)cc1 (stereo not drawn),·,-5.8,13.4,6.1,17.9,96.0*,i
O=C(NNC(=O)c1ccccc1C(=O)O)c1ccc(O)cc1,8.6,3.1,8.4,-2.2,-9.8,-17.0,·
COc1cccc(NC(=O)Cn2c(=O)n(CCCC(=O)NCc3ccco3)c(=O)c3ccccc32)c1,5.6,-10.3,·,·,14.7,·,·
COc1ccc(-c2csc(N(CCCN(C)C)C(=O)c3ccccc3Cl)n2)cc1,21.8,-31.1,14.1,-8.8,13.4,53.2*,i
COc1ccc(-c2[nH]ncc2CN2CCCCCCC2)c(OC)c1,·,3.6,2.0,3.5,3.4,75.7*,i
Cc1cc(N/N=C/c2ccc(N(C)C)cc2)c2ccccc2n1,-7.1,7.8,-14.5,-0.5,-44.3,-207.1,·
Cc1noc(C)c1COc1ccccc1C(=O)N1CCN(c2cccc(Cl)c2)CC1,-17.9,-20.1,33.1,4.0,20.7,-4.6,·
CCOc1ccc(NC(=O)CN(C)C(=O)c2cccnc2Sc2ccc(C)cc2C)cc1OCC,-12.2,-16.4,-0.4,6.3,-7.4,-16.1,·
CSc1ccccc1C(=O)Nc1nc2ccccc2[nH]1,-4.2,-2.7,-84.5,2.6,-59.4,-2.4,·
CN1CCN(CCCC(=O)c2ccc(C3CCCC3)cc2)CC1,·,-5.2,-7.1,·,-39.8,68.1*,i
c1ccc(-c2cc(NCCN3CCCCC3)c3ccccc3n2)cc1,105.7*,29.2,46.5,8.0,3.1,89.3*,i
CN(CCc1ccccc1)c1cc2c(c3c1ccn3C)C1CCC2C1 (stereo not drawn),5.0,-10.1,0.1,2.0,-8.6,63.9*,i
CCN(CC)c1ccc(C(=O)NNC(=O)CCNC(=O)c2ccccc2)cc1,-0.6,·,-10.3,-0.7,-15.2,-10.1,·
COc1cccc(C2=CC(=O)C(C(C)(C)C)N2C(C)(C)C)c1 (stereo not drawn),-15.2,-28.6,10.8,-3.2,1.4,79.5*,i
Cc1cc(C)c2nc(C)cc(N/N=C/c3ccc(O)cc3)c2c1,119.2*,28.2,67.0*,-12.9,-3.5,93.9*,?
COc1cc(/C=C2/C(=O)CNC2=O)ccc1O,·,13.4,·,·,1.3,·,·
O=C(N/N=C/c1cccc(O)c1)c1ccc2c(c1)OCCO2,3.7,-3.8,1.5,-0.7,13.4,-9.7,·
Cc1nc(Nc2nc(-c3ccccc3)cc(=O)[nH]2)nc2ccccc12,12.6,-3.0,·,·,62.6*,95.3*,i
COc1ccc2c(c1OC)c(=O)n1c3ccc(OC(C)C(=O)NCCN4CCOCC4)cc3c3ccnc2c31 (stereo not drawn),97.3*,-12.0,-3.4,4.9,13.0,66.2*,?
c1ccc(Nc2ccc(NCCc3c[nH]c4ccccc34)cc2)cc1,·,·,6.1,2.7,-6.2,78.0*,i
CC[n+]1c(C)cc2c(sc3ccccc32)c1C,·,·,7.8,-2.6,0.7,57.1*,i
CN(C)c1ccc(C(CN)c2c[nH]c3ccccc23)cc1 (stereo not drawn),-7.6,-4.8,-2.2,-0.5,-34.9,84.1*,i
COc1cc(C)c(S(=O)(=O)NCCCn2ccnc2)cc1C,-8.2,·,9.4,-2.2,5.3,4.7,·
Cc1ccc(C(=O)C2=C(O)C(=O)N(c3ncccn3)C2c2ccc(F)cc2)o1 (stereo not drawn),7.9,-19.6,1.5,1.7,5.0,-11.2,·
COc1cccc(OCC(O)CN2CCN(CCN3C(=O)c4cccc5cccc(c45)C3=O)CC2)c1 (stereo not drawn),·,-4.7,-21.0,3.3,-24.9,90.7*,?
COc1cc2c(cc1O)CC[n+]1cc3c(OC)c(OC)ccc3cc1-2,75.7*,-10.7,12.3,-1.1,-7.5,81.3*,i
CN1CCN(C2CCN(Cc3ccc(O)c4ncccc34)CC2)CC1,16.2,·,-1.3,-2.8,·,91.8*,i
